Of roughly 7,900 targets only a part is listed; those with a hit were picked by preference. About 0.6% of all pairs of compound and target were hits.
The targets below were run with Cc1ccc(NC(=O)c2ccc(CN3CC[C@H](N(C)C)C3)c(C(F)(F)F)c2)cc1Nc1nccc(-c2cncnc2)n1 [bafetinib] (assay: log2 fold change, soluble protein after heating vs DMSO (PISA); higher = thermal stabilisation; K562 cells, 10 uM, 30 min; active = over 0.2 and 3.5 SD of the protein, either way, in both replicates (recomputed)).
Procedure, shortened: (§1)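 K562 cells at 2×10^6 cells/mL were exposed to 10 μM compound for 30 min, then aliquots were heated for 3 min across 48°C-58°C, pooled, and extracted in PBS containing 0.5% NP-40 at 4°C. The supernatant after 21,000xg for 90 min was taken as soluble protein and measured by TMTpro 16plex LC-MS/MS with channel sums equalised. Thermal stability is reported relative to control samples, with values from duplicates. Fold changes are given on a log2 scale.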

UniProt Q8NCW6, sequence (Q8NCW6 whole entry, looked up): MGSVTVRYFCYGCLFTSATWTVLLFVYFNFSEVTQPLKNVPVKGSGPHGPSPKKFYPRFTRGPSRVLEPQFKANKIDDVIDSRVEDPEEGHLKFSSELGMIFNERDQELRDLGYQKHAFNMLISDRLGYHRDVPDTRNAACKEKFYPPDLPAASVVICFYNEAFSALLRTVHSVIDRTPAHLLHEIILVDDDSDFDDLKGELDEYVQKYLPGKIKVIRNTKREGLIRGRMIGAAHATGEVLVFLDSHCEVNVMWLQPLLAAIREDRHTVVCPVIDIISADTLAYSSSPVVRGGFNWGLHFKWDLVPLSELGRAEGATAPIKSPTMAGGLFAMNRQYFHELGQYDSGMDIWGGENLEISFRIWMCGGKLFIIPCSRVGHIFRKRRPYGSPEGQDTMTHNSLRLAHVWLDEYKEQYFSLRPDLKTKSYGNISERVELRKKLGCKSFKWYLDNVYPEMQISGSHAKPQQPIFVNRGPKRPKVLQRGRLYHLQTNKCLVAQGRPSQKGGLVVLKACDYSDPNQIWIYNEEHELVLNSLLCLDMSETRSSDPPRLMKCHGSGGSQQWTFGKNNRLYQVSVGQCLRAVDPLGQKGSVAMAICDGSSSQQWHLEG
UniProt Q86UX7, sequence (Q86UX7 whole entry, looked up): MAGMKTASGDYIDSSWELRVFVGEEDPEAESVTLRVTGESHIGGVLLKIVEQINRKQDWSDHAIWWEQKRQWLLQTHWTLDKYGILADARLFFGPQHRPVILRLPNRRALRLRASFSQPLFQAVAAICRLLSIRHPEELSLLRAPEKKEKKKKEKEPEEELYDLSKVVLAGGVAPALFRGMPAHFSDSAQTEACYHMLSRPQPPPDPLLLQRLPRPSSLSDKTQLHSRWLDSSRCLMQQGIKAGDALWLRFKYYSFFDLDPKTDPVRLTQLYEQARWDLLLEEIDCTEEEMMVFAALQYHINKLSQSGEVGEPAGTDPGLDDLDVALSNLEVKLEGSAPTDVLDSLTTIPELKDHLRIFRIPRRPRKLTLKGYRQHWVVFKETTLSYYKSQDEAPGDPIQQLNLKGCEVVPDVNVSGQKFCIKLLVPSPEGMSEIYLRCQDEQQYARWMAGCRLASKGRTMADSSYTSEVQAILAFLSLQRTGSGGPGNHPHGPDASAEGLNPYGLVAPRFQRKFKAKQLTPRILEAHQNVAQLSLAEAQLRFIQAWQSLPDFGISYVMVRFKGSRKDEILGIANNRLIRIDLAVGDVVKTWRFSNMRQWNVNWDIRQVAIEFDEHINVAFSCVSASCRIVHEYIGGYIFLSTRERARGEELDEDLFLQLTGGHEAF
UniProt P08236, sequence (P08236 whole entry, looked up): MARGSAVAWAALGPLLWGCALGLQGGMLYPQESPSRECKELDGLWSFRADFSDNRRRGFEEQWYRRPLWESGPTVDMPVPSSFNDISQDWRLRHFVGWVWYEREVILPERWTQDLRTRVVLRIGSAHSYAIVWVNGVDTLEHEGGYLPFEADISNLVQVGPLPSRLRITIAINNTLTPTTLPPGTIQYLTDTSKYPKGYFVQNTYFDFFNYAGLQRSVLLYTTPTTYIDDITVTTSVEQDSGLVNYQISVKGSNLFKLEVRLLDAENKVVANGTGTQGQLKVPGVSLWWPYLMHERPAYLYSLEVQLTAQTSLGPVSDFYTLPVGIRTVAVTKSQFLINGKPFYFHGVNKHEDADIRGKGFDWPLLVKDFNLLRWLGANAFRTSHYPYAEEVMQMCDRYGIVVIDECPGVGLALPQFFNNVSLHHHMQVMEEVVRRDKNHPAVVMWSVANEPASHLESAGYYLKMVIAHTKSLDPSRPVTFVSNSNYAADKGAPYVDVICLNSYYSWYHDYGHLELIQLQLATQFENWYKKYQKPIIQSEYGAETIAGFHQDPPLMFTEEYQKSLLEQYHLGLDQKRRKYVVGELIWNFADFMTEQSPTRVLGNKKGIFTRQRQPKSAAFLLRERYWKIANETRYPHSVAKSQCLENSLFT
UniProt Q12894, sequence (Q12894 whole entry, looked up): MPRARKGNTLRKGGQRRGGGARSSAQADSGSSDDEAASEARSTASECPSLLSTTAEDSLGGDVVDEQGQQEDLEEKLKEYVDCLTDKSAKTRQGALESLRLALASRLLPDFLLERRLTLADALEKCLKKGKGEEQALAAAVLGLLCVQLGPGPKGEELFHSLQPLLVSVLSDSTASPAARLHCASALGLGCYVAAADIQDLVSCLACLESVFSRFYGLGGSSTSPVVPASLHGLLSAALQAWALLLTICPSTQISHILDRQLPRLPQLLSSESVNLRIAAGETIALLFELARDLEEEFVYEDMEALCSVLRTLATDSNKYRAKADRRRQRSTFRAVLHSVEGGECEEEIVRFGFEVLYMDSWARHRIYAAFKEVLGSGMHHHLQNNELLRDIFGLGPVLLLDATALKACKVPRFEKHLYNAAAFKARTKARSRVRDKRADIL
UniProt Q9UJ14, sequence (Q9UJ14 whole entry, looked up): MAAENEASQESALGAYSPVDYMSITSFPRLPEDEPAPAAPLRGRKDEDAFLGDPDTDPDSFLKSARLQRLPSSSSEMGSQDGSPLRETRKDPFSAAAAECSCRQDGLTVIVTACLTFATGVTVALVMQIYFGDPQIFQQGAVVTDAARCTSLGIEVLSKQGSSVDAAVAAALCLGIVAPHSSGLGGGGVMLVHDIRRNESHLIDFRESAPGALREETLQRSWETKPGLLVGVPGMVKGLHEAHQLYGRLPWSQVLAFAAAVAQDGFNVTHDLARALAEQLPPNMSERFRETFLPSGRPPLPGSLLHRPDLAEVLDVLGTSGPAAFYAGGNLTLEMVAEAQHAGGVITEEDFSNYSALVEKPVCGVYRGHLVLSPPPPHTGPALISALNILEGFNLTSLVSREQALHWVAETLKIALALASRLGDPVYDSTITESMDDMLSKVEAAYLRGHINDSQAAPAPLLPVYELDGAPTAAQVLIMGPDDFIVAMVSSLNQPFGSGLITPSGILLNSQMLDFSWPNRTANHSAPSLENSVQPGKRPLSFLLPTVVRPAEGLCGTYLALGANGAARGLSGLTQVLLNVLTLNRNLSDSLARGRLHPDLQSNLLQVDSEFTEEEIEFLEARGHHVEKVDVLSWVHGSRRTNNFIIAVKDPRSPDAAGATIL
UniProt P14324, sequence (P14324 whole entry, looked up): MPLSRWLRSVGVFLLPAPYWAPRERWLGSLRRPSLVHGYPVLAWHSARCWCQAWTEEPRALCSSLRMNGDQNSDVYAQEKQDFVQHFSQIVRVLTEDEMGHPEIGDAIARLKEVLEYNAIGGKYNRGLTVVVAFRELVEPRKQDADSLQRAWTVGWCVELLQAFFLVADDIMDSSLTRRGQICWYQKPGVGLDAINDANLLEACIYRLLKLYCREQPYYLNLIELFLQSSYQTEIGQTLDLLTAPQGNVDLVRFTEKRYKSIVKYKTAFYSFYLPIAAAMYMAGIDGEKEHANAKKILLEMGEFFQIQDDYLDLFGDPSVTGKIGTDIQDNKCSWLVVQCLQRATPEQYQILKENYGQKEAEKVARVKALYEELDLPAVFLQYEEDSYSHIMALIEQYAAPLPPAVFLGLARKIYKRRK
UniProt P15260, sequence (P15260 whole entry, looked up): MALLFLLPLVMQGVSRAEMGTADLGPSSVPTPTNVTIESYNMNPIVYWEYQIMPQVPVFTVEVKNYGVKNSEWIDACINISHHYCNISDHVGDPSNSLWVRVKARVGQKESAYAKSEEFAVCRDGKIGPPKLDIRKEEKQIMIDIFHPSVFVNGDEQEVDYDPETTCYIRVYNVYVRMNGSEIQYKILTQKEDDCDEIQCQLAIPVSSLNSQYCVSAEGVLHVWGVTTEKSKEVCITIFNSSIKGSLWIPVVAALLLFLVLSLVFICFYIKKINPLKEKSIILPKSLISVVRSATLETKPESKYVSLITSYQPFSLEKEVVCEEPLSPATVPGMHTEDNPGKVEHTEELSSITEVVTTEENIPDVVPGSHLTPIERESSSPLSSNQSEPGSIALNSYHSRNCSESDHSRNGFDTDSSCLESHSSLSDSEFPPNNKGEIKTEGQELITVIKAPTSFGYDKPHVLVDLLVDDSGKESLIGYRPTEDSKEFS
UniProt O94925, sequence (O94925 whole entry, looked up): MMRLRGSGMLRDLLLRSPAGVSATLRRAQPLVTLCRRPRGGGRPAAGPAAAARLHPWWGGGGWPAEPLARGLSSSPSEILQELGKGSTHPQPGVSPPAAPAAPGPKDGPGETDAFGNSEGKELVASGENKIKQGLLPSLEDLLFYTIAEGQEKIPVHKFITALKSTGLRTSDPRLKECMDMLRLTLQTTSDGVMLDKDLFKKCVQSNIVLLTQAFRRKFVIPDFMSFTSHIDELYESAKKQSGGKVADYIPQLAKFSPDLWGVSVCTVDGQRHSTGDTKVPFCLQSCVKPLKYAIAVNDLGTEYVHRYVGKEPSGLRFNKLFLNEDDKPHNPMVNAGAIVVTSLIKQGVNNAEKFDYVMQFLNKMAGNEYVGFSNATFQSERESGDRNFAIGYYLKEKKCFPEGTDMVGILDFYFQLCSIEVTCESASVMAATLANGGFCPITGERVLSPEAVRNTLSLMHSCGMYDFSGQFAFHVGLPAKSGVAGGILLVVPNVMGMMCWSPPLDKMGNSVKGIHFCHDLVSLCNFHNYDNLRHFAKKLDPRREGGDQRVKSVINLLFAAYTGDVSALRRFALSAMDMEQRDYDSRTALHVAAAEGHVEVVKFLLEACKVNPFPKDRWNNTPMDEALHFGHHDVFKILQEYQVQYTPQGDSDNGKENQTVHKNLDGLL
UniProt P78417, sequence (P78417 whole entry, looked up): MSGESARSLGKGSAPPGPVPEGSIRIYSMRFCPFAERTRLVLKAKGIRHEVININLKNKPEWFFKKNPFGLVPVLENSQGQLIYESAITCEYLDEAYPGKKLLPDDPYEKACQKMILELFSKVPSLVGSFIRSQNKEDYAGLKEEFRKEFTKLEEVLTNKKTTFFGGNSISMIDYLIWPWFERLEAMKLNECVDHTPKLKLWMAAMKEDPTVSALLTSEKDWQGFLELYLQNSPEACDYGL
UniProt P09105, sequence (P09105 whole entry, looked up): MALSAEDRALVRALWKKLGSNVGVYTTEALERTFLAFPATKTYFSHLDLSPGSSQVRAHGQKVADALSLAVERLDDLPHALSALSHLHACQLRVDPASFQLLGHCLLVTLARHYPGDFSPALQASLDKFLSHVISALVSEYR

Which log2 fold change does the source give for FDPS (UniProt P14324) here?
The log2 fold change was 0.057 (inactive).

How did the log2 fold change turn out when GLUD1 (UniProt P00367) was run?
The log2 fold change was 0.25 (inactive).

Which log2 fold change does the source give for GLRX3 (UniProt O76003) here?
Its log2 fold change is -0.04 (inactive).

For GTF3A (UniProt Q92664), which log2 fold change is on record?
The log2 fold change was -0.113 (inactive).

For GLS (UniProt O94925), which log2 fold change is on record?
The log2 fold change was -0.021 (inactive).

With GUSB (UniProt P08236) as the target, how does the log2 fold change read?
The log2 fold change was 0.016 (inactive).

Which log2 fold change does the source give for FERMT3 (UniProt Q86UX7) here?
The log2 fold change was -0.022 (inactive).

GSK3A (UniProt P49840) was tested. Which log2 fold change did it give?
The log2 fold change was -0.052 (inactive).

With HLTF (UniProt Q14527) as the target, how does the log2 fold change read?
The log2 fold change was -0.003 (inactive).

HTATIP2 isoform 3 (UniProt Q9BUP3) was tested. Which log2 fold change did it give?
Its log2 fold change is -0.143 (inactive).

How did the log2 fold change turn out when HMGN1 (UniProt P05114) was run?
The log2 fold change was -0.014 (inactive).

Which log2 fold change does the source give for GTPBP6 (UniProt O43824) here?
The log2 fold change was -0.706 (active).

For HEATR5B (UniProt Q9P2D3), which log2 fold change is on record?
The log2 fold change was -0.007 (inactive).

Which log2 fold change does the source give for FUCA2 (UniProt Q9BTY2) here?
Its log2 fold change is -0.809 (active).

With GALNT4 (UniProt Q8N4A0) as the target, how does the log2 fold change read?
The log2 fold change was -0.042 (inactive).

HAT1 (UniProt O14929) was tested. Which log2 fold change did it give?
The log2 fold change was -0.115 (inactive).

GHDC (UniProt Q8N2G8) was tested. Which log2 fold change did it give?
The log2 fold change was -0.165 (inactive).

How did the log2 fold change turn out when IFNGR1 (UniProt P15260) was run?
The log2 fold change was -0.262 (inactive).

HDAC2 (UniProt Q92769) was tested. Which log2 fold change did it give?
The log2 fold change was 0.137 (inactive).

With GALNT11 (UniProt Q8NCW6) as the target, how does the log2 fold change read?
Its log2 fold change is -0.055 (inactive).

How did the log2 fold change turn out when HNRNPH1 (UniProt P31943) was run?
The log2 fold change was 0.004 (inactive).

For GOLPH3 (UniProt Q9H4A6), which log2 fold change is on record?
The log2 fold change was 0.074 (inactive).

For HMG20A (UniProt Q9NP66), which log2 fold change is on record?
Its log2 fold change is -0.012 (inactive).

How did the log2 fold change turn out when FBXO9 (UniProt Q9UK97) was run?
Its log2 fold change is 0.067 (inactive).

Which log2 fold change does the source give for GLUD2 (UniProt P49448) here?
The log2 fold change was 0.234 (inactive).

Which log2 fold change does the source give for GTF3C5 isoform 3 (UniProt Q9Y5Q8) here?
The log2 fold change was 0.028 (inactive).

How did the log2 fold change turn out when GSTO1 (UniProt P78417) was run?
Its log2 fold change is 0.021 (inactive).

HECTD1 (UniProt Q9ULT8) was tested. Which log2 fold change did it give?
Its log2 fold change is 0.025 (inactive).

FRA10AC1 isoform 3 (UniProt Q70Z53) was tested. Which log2 fold change did it give?
Its log2 fold change is -0.087 (inactive).

How did the log2 fold change turn out when HBQ1 (UniProt P09105) was run?
Its log2 fold change is 0.028 (inactive).

Which log2 fold change does the source give for GEMIN5 (UniProt Q8TEQ6) here?
Its log2 fold change is 0.015 (inactive).

With IFRD2 isoform 2 (UniProt Q12894) as the target, how does the log2 fold change read?
Its log2 fold change is -0.083 (inactive).

With HIC2 (UniProt Q96JB3) as the target, how does the log2 fold change read?
The log2 fold change was 0.065 (inactive).

How did the log2 fold change turn out when GGT7 (UniProt Q9UJ14) was run?
The log2 fold change was -0.081 (inactive).

Which log2 fold change does the source give for FUT8 (UniProt Q9BYC5) here?
Its log2 fold change is -0.062 (inactive).

These targets were tested with Cc1cccc(CC(=O)N2CCc3c2ccc(-c2cn(C)c4ncnc(N)c24)c3F)n1 in the same assay as above.
Procedure, shortened: as §1

FDPS (UniProt P14324) was tested. Which log2 fold change did it give?
The log2 fold change was 0.204 (inactive).

GLUD1 (UniProt P00367) was tested. Which log2 fold change did it give?
Its log2 fold change is 0.012 (inactive).

For GLRX3 (UniProt O76003), which log2 fold change is on record?
Its log2 fold change is 0.025 (inactive).

For GTF3A (UniProt Q92664), which log2 fold change is on record?
The log2 fold change was -0.026 (inactive).

With GLS (UniProt O94925) as the target, how does the log2 fold change read?
The log2 fold change was 0.025 (inactive).

GUSB (UniProt P08236) was tested. Which log2 fold change did it give?
Its log2 fold change is -0.013 (inactive).

With FERMT3 (UniProt Q86UX7) as the target, how does the log2 fold change read?
The log2 fold change was 0.029 (inactive).

For GSK3A (UniProt P49840), which log2 fold change is on record?
The log2 fold change was -0.027 (inactive).

HLTF (UniProt Q14527) was tested. Which log2 fold change did it give?
The log2 fold change was 0.017 (inactive).

How did the log2 fold change turn out when HTATIP2 isoform 3 (UniProt Q9BUP3) was run?
The log2 fold change was -0.016 (inactive).

Which log2 fold change does the source give for HMGN1 (UniProt P05114) here?
Its log2 fold change is -0.012 (inactive).

How did the log2 fold change turn out when GTPBP6 (UniProt O43824) was run?
Its log2 fold change is -0.072 (inactive).

Which log2 fold change does the source give for HEATR5B (UniProt Q9P2D3) here?
Its log2 fold change is 0.014 (inactive).

How did the log2 fold change turn out when FUCA2 (UniProt Q9BTY2) was run?
The log2 fold change was -0.022 (inactive).

Which log2 fold change does the source give for GALNT4 (UniProt Q8N4A0) here?
The log2 fold change was -0.042 (inactive).

For HAT1 (UniProt O14929), which log2 fold change is on record?
Its log2 fold change is 0.017 (inactive).

With GHDC (UniProt Q8N2G8) as the target, how does the log2 fold change read?
The log2 fold change was 0.018 (inactive).

Which log2 fold change does the source give for IFNGR1 (UniProt P15260) here?
Its log2 fold change is -0.027 (inactive).

HDAC2 (UniProt Q92769) was tested. Which log2 fold change did it give?
The log2 fold change was -0.046 (inactive).

How did the log2 fold change turn out when GALNT11 (UniProt Q8NCW6) was run?
Its log2 fold change is -0.089 (inactive).

HNRNPH1 (UniProt P31943) was tested. Which log2 fold change did it give?
Its log2 fold change is 0.037 (inactive).

With GOLPH3 (UniProt Q9H4A6) as the target, how does the log2 fold change read?
Its log2 fold change is 0.032 (inactive).

With HMG20A (UniProt Q9NP66) as the target, how does the log2 fold change read?
The log2 fold change was -0.05 (inactive).

FBXO9 (UniProt Q9UK97) was tested. Which log2 fold change did it give?
The log2 fold change was 0.234 (inactive).

GLUD2 (UniProt P49448) was tested. Which log2 fold change did it give?
The log2 fold change was 0.02 (inactive).

GTF3C5 isoform 3 (UniProt Q9Y5Q8) was tested. Which log2 fold change did it give?
Its log2 fold change is -0.013 (inactive).

How did the log2 fold change turn out when GSTO1 (UniProt P78417) was run?
The log2 fold change was 0.148 (inactive).

For HECTD1 (UniProt Q9ULT8), which log2 fold change is on record?
Its log2 fold change is 0.029 (inactive).

Which log2 fold change does the source give for FRA10AC1 isoform 3 (UniProt Q70Z53) here?
The log2 fold change was 0.018 (inactive).

Which log2 fold change does the source give for HBQ1 (UniProt P09105) here?
The log2 fold change was 0.046 (inactive).

Which log2 fold change does the source give for GEMIN5 (UniProt Q8TEQ6) here?
Its log2 fold change is 0.065 (inactive).

For IFRD2 isoform 2 (UniProt Q12894), which log2 fold change is on record?
Its log2 fold change is -0.019 (inactive).

Which log2 fold change does the source give for HIC2 (UniProt Q96JB3) here?
The log2 fold change was 0.006 (inactive).

GGT7 (UniProt Q9UJ14) was tested. Which log2 fold change did it give?
The log2 fold change was -0.038 (inactive).

For FUT8 (UniProt Q9BYC5), which log2 fold change is on record?
Its log2 fold change is -0.042 (inactive).

Reference: the supplement of paper PMC10849652
